Measurements as given in PubChem BioAssay AID720 (The Scripps Research Institute Molecular Screening Center, 2007).
Among all 97,000 compounds or so, about 140 (0.14%) were called active. The entries come from a sample that favours actives as a whole. A number with no mark means an inactive call.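 How the source made its calls: active means inhibition above the screen-wide mean inhibition plus 3 SD (cut at about 15% in these data); inactive means the rest.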

Biological target: Ephrin type-B receptor 4 (Homo sapiens) (UniProt P54760)
Assay: blockers of EphB4 ligand binding – biochemical, TNYL-RAW peptide probe, fluorescence polarization, primary screen (AID 720);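 further: 0% = DMSO wells and 100% = excess unlabeled TNYL-RAW peptide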
Conditions: EphB4 LBD / TNYL-RAW-Alexa532 peptide, at 7 µM, hits give high values

Sequence of Ephrin type-B receptor 4 (Homo sapiens) (P54760 whole entry, looked up): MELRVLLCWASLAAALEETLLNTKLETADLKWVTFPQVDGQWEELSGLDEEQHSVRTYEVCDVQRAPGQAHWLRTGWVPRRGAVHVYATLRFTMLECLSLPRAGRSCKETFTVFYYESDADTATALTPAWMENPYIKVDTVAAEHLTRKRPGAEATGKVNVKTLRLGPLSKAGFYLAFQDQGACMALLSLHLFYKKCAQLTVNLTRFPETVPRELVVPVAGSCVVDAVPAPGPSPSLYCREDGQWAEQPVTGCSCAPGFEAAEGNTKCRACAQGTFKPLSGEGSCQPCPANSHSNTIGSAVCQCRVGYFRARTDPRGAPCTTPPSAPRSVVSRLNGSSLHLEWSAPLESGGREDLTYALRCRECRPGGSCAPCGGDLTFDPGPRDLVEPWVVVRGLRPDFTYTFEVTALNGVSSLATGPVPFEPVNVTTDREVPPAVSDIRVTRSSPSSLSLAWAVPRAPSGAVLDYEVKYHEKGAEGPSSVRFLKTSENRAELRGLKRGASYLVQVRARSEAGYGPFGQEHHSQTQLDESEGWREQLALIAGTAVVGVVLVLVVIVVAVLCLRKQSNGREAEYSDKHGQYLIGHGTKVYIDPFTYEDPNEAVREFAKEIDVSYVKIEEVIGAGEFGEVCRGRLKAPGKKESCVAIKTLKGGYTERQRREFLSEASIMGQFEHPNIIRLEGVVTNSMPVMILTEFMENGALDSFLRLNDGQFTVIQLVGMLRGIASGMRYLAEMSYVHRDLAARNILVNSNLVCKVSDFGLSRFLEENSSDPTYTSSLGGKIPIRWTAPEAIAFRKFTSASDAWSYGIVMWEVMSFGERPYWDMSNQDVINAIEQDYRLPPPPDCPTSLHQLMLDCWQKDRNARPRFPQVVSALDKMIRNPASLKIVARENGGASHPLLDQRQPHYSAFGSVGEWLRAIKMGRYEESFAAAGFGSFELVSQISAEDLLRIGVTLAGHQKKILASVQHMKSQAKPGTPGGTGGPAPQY

| Compound | inhibition |
| --- | --- |
| CCc1cccc2c(C#N)cn(CC(=O)N3CCOCC3)c12 | 21.5% (active) |
| CC(=O)c1ccc(OC(NC(=O)Cc2ccccc2)C(Cl)(Cl)Cl)cc1 (stereo not given) | 0.16% |
| CC(=O)Nc1ccccc1C(=O)OCC(=O)c1cccc2ccccc12 | -0.92% |
| OC(Cn1c2ccccc2c2ccccc21)C[n+]1ccccc1 (stereo not given) | -2.91% |
| CCC(=O)CC(c1ccc([N+](=O)[O-])cc1)c1c(O)c2ccccc2oc1=O (stereo not given) | 0.56% |
